Assay results published in PubChem BioAssay (Tox21).
Where “and” joins values, the source holds several entries; their conditions need not be identical. Equal entries are not always repeated. Records with an inconclusive call do not appear. Where a call stands in place of a potency, no number is given. Calls of active or inactive are those of the source. Unless noted, calls come from the whole dose curve.

Columns and labels:
[1] = Nuclear factor erythroid 2-related factor 2/antioxidant responsive element (Nrf2/ARE) small molecule agonists: luciferase reporter gene qHTS assay in human keratinocytes (AID 1919969); note: nearly all actives have a fitted effect of over 35% in size; note: potency is the fitted concentration of half-maximal effect
[2] = molecular target: Gonadotropin-releasing hormone receptor (Homo sapiens) (UniProt P30968); test: Human gonadotropin-releasing hormone receptor (GnRHR) small molecule agonists, calcium flux assay in GnRHR-HEK293 cells (AID 1920063); note: nearly all actives have a fitted effect of over 35% in size
Procedure, shortened: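 Stable human GnRHR HEK293 line. 18 h plating, then calcium dye for 1 h at 37 C. Agonist-mode compound addition from DMSO stocks; fluorescence monitored 3 min.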

[3] = molecular target: KiSS-1 receptor (Homo sapiens) (UniProt Q969F8); test: Human kisspeptin (KISS1R) small molecule agonists, calcium flux assay in KISS1R-HEK293 cells (AID 1920064; active = well fitted activation curve with a large enough effect in the repeat runs)
Procedure, shortened: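 After overnight (18 h) culture at 37 C/5% CO2, human KISS1R-HEK293 cells received calcium dye for 1 h, then test compound; emission at 540 nm (excitation 480 nm) was tracked for 3 min.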

[4] = G protein-coupled receptor (GPCR) small molecule agonists, calcium flux assay: HEK293 wild type cell line counter screen (AID 1920065)
Procedure, shortened: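 Following 18 h incubation at 37 C/5% CO2, plates got calcium dye for 1 h; compounds, ATP or DMSO were then pinned in and fluorescence followed kinetically (480/540 nm).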

[5] = p53 small molecule agonists, cell-based qHTS assay with human liver microsomes (AID 1963577)
Procedure, shortened: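 Compounds act here after metabolic activation: human liver microsomes and NADPH, both at 0.5 mg/mL final, were co-added to p53RE-bla cells. Incubation ran 16 h at 37 C, followed by LiveBLAzer detection.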

[6] = p53 small molecule agonists, cell-based qHTS assay with rat liver microsomes (AID 1963578)
Procedure, shortened: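 Read-out is beta-lactamase reporter fluorescence (LiveBLAzer, 2 h, room temperature, dark) in p53RE-bla cells treated 16 h at 37 C with compound, rat liver microsomes and NADPH, both 0.5 mg/mL final.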

[7] = p53 small molecule agonists, cell-based qHTS assay with human liver microsomes: qHTS cell viability counter screen (AID 1963579); note: nearly all actives have a fitted effect of over 45% in size; note: potency is the fitted concentration of half-maximal effect
Procedure, shortened: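 Cells carrying the p53 response-element beta-lactamase reporter are treated for 16 h at 37 C with test compounds in the presence of human liver microsomes and NADPH (both 0.5 mg/mL final); ATP-based CellTiter-Glo luminescence then reports viability.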

[8] = p53 small molecule agonists, cell-based qHTS assay with rat liver microsomes: qHTS cell viability counter screen (AID 1963580); note: nearly all actives have a fitted effect of over 45% in size
Procedure, shortened: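 Luminescent ATP readout (CellTiter-Glo, 30 min at room temperature) reports viability of p53RE-bla HCT-116 cells after 16 h at 37 C with test compounds under metabolic activation by rat liver microsomes and NADPH at 0.5 mg/mL final each.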

[9] = p53 small molecule agonists, cell-based qHTS assay: qHTS cell viability counter screen (AID 1963581); note: nearly all actives have a fitted effect of over 45% in size
Procedure, shortened: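 qHTS counter screen: 16 h compound exposure at 37 C of p53RE-bla HCT-116 cells (4,000 per well, seeded 5 h prior), cell viability by ATP luminescence.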

[10] = p53 small molecule agonists, cell-based qHTS assay (AID 1963582; active = well fitted activation curve with a large enough effect in the signal ratio in the repeat runs, not every such curve was filed as active; the % refers to the signal ratio)
Procedure, shortened: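 Measured: fluorescence from cleaved LiveBLAzer substrate. System: p53RE-bla cells, 16 h compound treatment at 37 C, 2 h substrate step at room temperature.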

[11] = molecular target: 5-hydroxytryptamine receptor 2A (Homo sapiens) (UniProt P28223); test: 5-hydroxytryptamine receptor 2A (HTR2A) small molecule antagonists, cell-based qHTS assay (AID 1963586); note: nearly all actives have a fitted effect of over 45% in size
Procedure, shortened: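 CHO cells stably expressing human HTR2A were plated for 18 h at 37 C, then loaded with calcium dye for 1 h. Compounds were preincubated 5 min at room temperature before DOI (4 nM solution) was added. Kinetic fluorescence was read for 3 min.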

[12] = molecular target: 5-hydroxytryptamine receptor 2A (Homo sapiens) (UniProt P28223); test: 5-hydroxytryptamine receptor 2A (HTR2A) small molecule agonists, cell-based qHTS assay (AID 1963587); note: nearly all actives have a fitted effect of over 30% in size; note: potency is the fitted concentration of half-maximal effect
Procedure, shortened: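 HTR2A-CHO cells, plated 18 h at 37 C/5% CO2, dye-loaded 1 h at 37 C; compounds in DMSO added by pin tool (agonist mode). Intracellular calcium flux read as kinetic fluorescence on FDSS over 2 min at 1 s intervals.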

[13] = molecular target: Muscarinic acetylcholine receptor M1 (Homo sapiens) (UniProt P11229); test: Cholinergic receptor muscarinic 1 (CHRM1) small molecule antagonists, cell-based qHTS assay (AID 1963588); note: nearly all actives have a fitted effect of over 40% in size; note: potency is the fitted concentration of half-maximal effect
Procedure, shortened: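 Compounds were tested at 15 concentrations in three independent runs. Dye-loaded CHRM1-CHO cells were exposed 5 min at room temperature before stimulation by acetylcholine added at 50nM. Intracellular calcium was read kinetically on FDSS for 3 min.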

[14] = molecular target: Muscarinic acetylcholine receptor M1 (Homo sapiens) (UniProt P11229); test: Cholinergic receptor muscarinic 1 (CHRM1) small molecule agonists, cell-based qHTS assay (AID 1963589); note: nearly all actives have a fitted effect of over 35% in size
Procedure, shortened: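 Kinetic fluorescence (1 s intervals) of calcium-sensitive dye in human M1 CHO cells after compound addition; cells pre-incubated 18 h at 37 C/5% CO2 and dye-loaded 1 h.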

[15] = cAMP Responsive Elements (CRE) small molecule antagonists, cell-based qHTS assay (AID 1963591; active = well fitted inhibition curve with a large enough effect in the signal ratio in the repeat runs, not every such curve was filed as active; the % refers to the signal ratio; note: potency is the fitted concentration of half-maximal effect)
Procedure, shortened: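 Reporter line CRE-bla HEK 293T in dialyzed-FBS DMEM; cells preincubated 18 h, treated 3 h with compound plus NKH477 (0.25 uM final); LiveBLAzer FRET, 2 h RT.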

[16] = molecular target: Beta-2 adrenergic receptor (Homo sapiens) (UniProt P07550); test: Adrenergic beta2 receptor (ADRB2) small molecule antagonists, cell-based qHTS assay (AID 1963592); note: series mostly up to about 92 µM; nearly all actives have a fitted effect of over 50% in size
Procedure, shortened: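 Assay format: CHO-ADRB2 cells, 18-20hr seeding at 37C/5% CO2, then compound plus 1nM isoproterenol agonist mix for 0.5hr RT. Homogeneous time-resolved fluorescence cAMP detection after 1hr, expressed as 665/615 nm ratio.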

[17] = molecular target: Beta-2 adrenergic receptor (Homo sapiens) (UniProt P07550); test: Adrenergic beta2 receptor (ADRB2) small molecule agonists, cell-based qHTS assay (AID 1963593); note: potency is the fitted concentration of half-maximal effect;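 for activation: CHO cells stably overexpressing human ADRB2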
Procedure, shortened: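 CHO cells stably over-expressing ADRB2 were plated overnight at 37C, then dosed with compounds plus a stimulation mix containing 100uM IBMX and 25uM Ro-20-1724 for 0.5hr at room temperature. cAMP was measured by HTRF competition, 1hr.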

[18] = molecular target: D(2) dopamine receptor (Homo sapiens) (UniProt P14416); test: Dopamine D2 receptor (DRD2) small molecule agonists, cell-based qHTS assay (AID 1963594); note: nearly all actives have a fitted effect of over 35% in size; note: potency is the fitted concentration of half-maximal effect
Procedure, shortened: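 HEK293 cells stably expressing DRD2 were cultured 24 h at 37 C, then given Ro20-1724 (0.1 mM final) and compounds for 10 min at room temperature. NKH477 (200nM) was then added for 30 min. cAMP was read by HTRF.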

[19] = molecular target: D(2) dopamine receptor (Homo sapiens) (UniProt P14416); test: Dopamine D2 receptor (DRD2) small molecule antagonists, cell-based qHTS assay (AID 1963595; active = well fitted inhibition curve with a large enough effect in the signal ratio in the repeat runs, with a control signal flat; the % refers to the signal ratio)
Procedure, shortened: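 DRD2-HEK293; 0.1 mM Ro20-1724; cpd 10 min RT; NKH477 200 nM + quinpirole 12 nM, 30 min RT; HTRF cAMP (cAMP-d2/anti-cAMP cryptate), 665/620 nm ratio after 1 h.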

[20] = cAMP Responsive Elements (CRE) small molecule agonists, cell-based qHTS assay (AID 1963590)
Procedure, shortened: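 Test agents in DMSO were incubated 3 h at 37 C/5% CO2 with CRE-bla HEK 293T cells seeded 18 h earlier; LiveBLAzer B/G FRET substrate was added and read after 2 h at room temperature.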

Muscarinic acetylcholine receptor M1 (Homo sapiens), sequence (P11229 whole entry, looked up): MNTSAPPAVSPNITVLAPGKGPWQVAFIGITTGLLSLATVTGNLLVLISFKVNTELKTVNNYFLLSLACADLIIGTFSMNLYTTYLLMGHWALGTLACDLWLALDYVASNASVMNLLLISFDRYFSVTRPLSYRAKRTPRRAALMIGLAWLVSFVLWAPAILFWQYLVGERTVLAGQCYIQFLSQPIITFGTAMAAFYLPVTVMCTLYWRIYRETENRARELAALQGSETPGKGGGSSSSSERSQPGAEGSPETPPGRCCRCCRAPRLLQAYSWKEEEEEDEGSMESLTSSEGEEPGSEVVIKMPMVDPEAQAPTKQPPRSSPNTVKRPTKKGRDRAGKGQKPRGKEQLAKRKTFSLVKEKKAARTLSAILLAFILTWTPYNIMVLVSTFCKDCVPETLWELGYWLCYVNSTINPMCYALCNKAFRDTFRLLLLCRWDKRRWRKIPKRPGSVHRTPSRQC
Gonadotropin-releasing hormone receptor (Homo sapiens), sequence (P30968 whole entry, looked up): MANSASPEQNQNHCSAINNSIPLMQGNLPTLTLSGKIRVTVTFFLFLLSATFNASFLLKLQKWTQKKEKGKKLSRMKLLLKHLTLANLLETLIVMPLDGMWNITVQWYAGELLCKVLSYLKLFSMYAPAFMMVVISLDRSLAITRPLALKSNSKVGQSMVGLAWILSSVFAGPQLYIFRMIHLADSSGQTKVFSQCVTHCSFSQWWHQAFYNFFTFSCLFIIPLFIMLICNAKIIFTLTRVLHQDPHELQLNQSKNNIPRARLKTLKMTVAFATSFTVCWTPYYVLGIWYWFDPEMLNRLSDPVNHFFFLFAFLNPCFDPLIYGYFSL
5-hydroxytryptamine receptor 2A (Homo sapiens), sequence (P28223 whole entry, looked up): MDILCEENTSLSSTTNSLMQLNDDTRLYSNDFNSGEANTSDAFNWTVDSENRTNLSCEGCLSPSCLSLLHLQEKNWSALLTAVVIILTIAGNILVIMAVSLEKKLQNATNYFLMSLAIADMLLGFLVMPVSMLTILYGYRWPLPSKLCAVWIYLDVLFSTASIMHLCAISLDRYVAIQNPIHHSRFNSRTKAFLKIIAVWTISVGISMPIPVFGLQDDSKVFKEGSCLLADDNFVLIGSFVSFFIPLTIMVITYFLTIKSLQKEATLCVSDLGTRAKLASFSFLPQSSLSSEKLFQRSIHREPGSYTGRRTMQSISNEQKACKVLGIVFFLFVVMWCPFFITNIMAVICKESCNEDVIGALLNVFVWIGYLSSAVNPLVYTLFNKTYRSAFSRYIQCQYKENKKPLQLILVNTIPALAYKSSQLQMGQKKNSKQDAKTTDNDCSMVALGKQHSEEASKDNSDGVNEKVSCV
KiSS-1 receptor (Homo sapiens), sequence (Q969F8 whole entry, looked up): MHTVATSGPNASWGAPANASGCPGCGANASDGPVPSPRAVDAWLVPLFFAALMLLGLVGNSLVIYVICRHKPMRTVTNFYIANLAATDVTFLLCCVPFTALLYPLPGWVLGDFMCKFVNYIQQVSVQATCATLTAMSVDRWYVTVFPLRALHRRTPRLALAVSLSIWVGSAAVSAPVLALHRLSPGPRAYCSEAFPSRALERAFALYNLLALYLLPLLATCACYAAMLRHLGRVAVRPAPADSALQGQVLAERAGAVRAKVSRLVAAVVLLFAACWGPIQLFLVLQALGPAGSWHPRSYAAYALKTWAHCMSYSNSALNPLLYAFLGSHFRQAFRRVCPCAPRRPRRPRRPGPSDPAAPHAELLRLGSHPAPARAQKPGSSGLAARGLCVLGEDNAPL
D(2) dopamine receptor (Homo sapiens), sequence (P14416 whole entry, looked up): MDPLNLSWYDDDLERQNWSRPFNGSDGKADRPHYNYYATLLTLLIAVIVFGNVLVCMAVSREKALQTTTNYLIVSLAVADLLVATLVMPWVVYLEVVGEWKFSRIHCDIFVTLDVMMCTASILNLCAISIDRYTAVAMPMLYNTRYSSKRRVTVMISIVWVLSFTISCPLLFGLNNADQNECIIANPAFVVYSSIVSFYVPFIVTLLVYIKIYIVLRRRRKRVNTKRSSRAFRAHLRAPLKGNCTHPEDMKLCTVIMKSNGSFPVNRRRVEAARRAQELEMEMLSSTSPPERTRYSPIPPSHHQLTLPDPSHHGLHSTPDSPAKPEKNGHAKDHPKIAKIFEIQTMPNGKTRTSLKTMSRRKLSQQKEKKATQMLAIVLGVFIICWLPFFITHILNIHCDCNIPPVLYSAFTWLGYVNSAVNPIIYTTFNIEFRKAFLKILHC
Beta-2 adrenergic receptor (Homo sapiens), sequence (P07550 whole entry, looked up): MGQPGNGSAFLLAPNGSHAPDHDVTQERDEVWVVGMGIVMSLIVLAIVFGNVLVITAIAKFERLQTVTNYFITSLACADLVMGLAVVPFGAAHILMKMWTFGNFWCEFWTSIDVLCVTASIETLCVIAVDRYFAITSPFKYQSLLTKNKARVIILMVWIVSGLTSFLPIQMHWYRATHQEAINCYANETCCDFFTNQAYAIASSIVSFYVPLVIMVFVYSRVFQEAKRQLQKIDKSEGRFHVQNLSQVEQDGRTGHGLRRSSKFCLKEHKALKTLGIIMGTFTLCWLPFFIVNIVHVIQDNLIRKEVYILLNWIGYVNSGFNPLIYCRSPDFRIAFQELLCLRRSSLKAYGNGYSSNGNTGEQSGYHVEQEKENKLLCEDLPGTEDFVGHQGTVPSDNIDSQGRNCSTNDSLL

Row | SMILES | Potency [1] | Potency [2] | Potency [3] | Potency [4] | Potency [5] | Potency [6] | Potency [7] | Potency [8] | Potency [9] | Potency [10] | Potency [11] | Potency [12] | Potency [13] | Potency [14] | Potency [15] | Potency [16] | Potency [17] | Potency [18] | Potency [19] | Potency [20]
1 | Brc1ccc(Oc2ccc(Br)cc2Br)c(Br)c1 | 6.12 µM (active) | inactive | inactive | inactive | inactive | inactive | inactive | inactive | inactive | inactive | inactive | inactive | inactive | inactive | inactive | inactive | inactive | inactive | inactive | –
2 | [O-][Br+2]([O-])O | inactive | inactive | inactive | inactive | inactive | inactive | inactive | inactive | inactive | inactive | inactive | inactive | inactive | inactive | inactive | inactive | – | inactive | inactive | inactive
3 | CC(C)C(=O)Cl | inactive | inactive | inactive | inactive | inactive | inactive | inactive | inactive | – | inactive | inactive | inactive | inactive | inactive | inactive | inactive | – | inactive | – | inactive
4 | C[N+](C)(C)CCCl | inactive | inactive | inactive | inactive | inactive | inactive | inactive | inactive | – | inactive | inactive | inactive | inactive | – | – | inactive | – | inactive | inactive | inactive
5 | CC(C)N1C(=O)N(c2ccccc2)CSC1=NC(C)(C)C | inactive | inactive | inactive | inactive | inactive | inactive | inactive | inactive | inactive | – | inactive | inactive | inactive | inactive | – | inactive | inactive | inactive | inactive | –
6 | ClC1=C(Cl)[C@]2(Cl)[C@@H]3[C@@H](Cl)[C@H]4O[C@H]4[C@@H]3C1(Cl)C2(Cl)Cl | inactive | inactive | inactive | inactive | inactive | inactive | inactive | inactive | inactive | – | inactive | inactive | – | inactive | – | – | 61.1 µM (active) | – | – | –
7 | OC(c1ccc(Cl)cc1)(c1ccc(Cl)cc1)C(Cl)(Cl)Cl | inactive | inactive | inactive | inactive | inactive | inactive | inactive | inactive | inactive | inactive | inactive | inactive | 26.5 µM (active) | inactive | – | inactive | – | – | – | –
8 | C=C(Cl)Cl | inactive | inactive | inactive | inactive | inactive | inactive | inactive | inactive | inactive | inactive | – | – | – | – | inactive | – | – | inactive | inactive | –
9 | CC(=O)[O-].CC(=O)[O-].O.O.O.[Pb+2] | – | – | – | inactive | – | – | inactive | inactive | – | – | inactive | inactive | inactive | inactive | inactive | inactive | – | inactive | inactive | inactive
10 | C[C@@H]1C[C@@H]([C@H](O)CC2CC(=O)NC(=O)C2)C(=O)[C@@H](C)C1 | inactive | inactive | inactive | inactive | inactive | inactive | inactive | inactive | inactive | inactive | – | – | – | – | 8.58 µM (active) and 8.3 µM (active) and 2.66 µM (active) | inactive | – | inactive | inactive | inactive
11 | O=CNC(N1CCN(C(NC=O)C(Cl)(Cl)Cl)CC1)C(Cl)(Cl)Cl (centres undefined) | inactive | inactive | inactive | inactive | inactive | inactive | inactive | inactive | inactive | inactive | inactive | inactive | – | inactive | – | inactive | – | inactive | inactive | –
12 | CCN(CC)CCOC(=O)C(O)(c1ccccc1)c1ccccc1 | inactive | inactive | inactive | inactive | inactive | inactive | inactive | inactive | inactive | inactive | – | 1.34 µM (active) | – | – | inactive | inactive | – | inactive | inactive | inactive
13 | Oc1c(Br)c(Br)c(Br)c(Br)c1Br | inactive | inactive | inactive | inactive | inactive | inactive | 23.1 µM (active) | inactive | – | inactive | – | – | 30 µM (active) | inactive | – | inactive | – | – | – | –
14 | CCCN(CC1CC1)c1c([N+](=O)[O-])cc(C(F)(F)F)cc1[N+](=O)[O-] | 48.6 µM (active) | inactive | inactive | inactive | inactive | inactive | inactive | inactive | inactive | inactive | inactive | – | inactive | inactive | inactive | inactive | – | inactive | inactive | inactive
15 | CC(CC(C#N)(c1ccccc1)c1ccccc1)N(C)C (centres undefined) | – | – | – | inactive | inactive | inactive | inactive | inactive | inactive | – | – | – | 0.0105 µM (active) | inactive | inactive | inactive | – | inactive | inactive | inactive
16 | CC1NCCOC1c1ccccc1 (centres undefined) | inactive | inactive | inactive | inactive | inactive | inactive | inactive | inactive | inactive | inactive | – | – | inactive | inactive | inactive | inactive | inactive | 14.1 µM (active) | inactive | inactive
